# USP1 inh: blocks the human USP1/UAF1 deubiquitinase complex. recombinant USP1/UAF1, Ub-Rhodamine cleavage fluorescence. Potency, µM (highest dose often 57.1 µM), usual class: inhibitors. 0.23% of 390,000 active; note: nearly all actives have a fitted effect of over 60% in size
# Target sequence (O94782 whole entry, looked up): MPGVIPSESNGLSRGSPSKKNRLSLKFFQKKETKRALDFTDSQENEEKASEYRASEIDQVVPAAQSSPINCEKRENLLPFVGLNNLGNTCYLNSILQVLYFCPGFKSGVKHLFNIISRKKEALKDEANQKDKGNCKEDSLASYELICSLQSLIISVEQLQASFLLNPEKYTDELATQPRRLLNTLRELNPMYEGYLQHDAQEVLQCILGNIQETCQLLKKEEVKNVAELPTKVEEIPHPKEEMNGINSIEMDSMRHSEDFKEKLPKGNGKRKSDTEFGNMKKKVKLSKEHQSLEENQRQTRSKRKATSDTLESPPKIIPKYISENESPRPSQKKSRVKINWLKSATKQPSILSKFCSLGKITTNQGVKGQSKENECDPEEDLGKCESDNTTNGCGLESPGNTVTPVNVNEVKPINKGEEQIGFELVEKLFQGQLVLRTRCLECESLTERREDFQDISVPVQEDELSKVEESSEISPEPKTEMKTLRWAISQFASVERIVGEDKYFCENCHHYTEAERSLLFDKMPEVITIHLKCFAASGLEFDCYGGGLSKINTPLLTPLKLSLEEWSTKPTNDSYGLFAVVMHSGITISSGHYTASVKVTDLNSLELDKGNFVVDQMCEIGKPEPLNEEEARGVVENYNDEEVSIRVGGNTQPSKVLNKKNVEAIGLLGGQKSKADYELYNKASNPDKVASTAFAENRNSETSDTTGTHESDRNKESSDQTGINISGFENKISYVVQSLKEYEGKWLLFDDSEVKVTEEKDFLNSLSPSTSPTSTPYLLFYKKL
#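 1 nM enzyme complex + cpd, 15 min RT; start with Ub-Rho 150nM final; kinetic fluorescence ex 480/em 540, 6 reads q60 s. Buffer 50mM HEPES pH 7.8, 0.5mM EDTA, 0.1 mg/ml BSA, 1mM TCEP, 0.01% Tween-20.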
# EPAC1 ag: EPAC1 (human) agonism; O95398; EPAC1 agonist qHTS, biochemical assay; response scale: 100% = response to 6.5 mM cAMP; Potency, µM (titrated, usually from 154 µM), hits mostly activators; 0.073% of 360,000 active; AID 720707; note: nearly all actives have a fitted effect of over 60% in size
#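 Read-out is the fluorescence drop as BODIPY-GDP leaves Rap1B (480 nm excitation, 540 nm emission), recorded every 5 minutes over 30 minutes. Reactions held 100 nM EPAC1, 250 nM Rap1B–BODIPY-GDP and 50 uM GDP, with 6.5 mM cAMP setting full activation.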
# EPAC1 antagonist: blocks human EPAC1 exchange factor; Potency, µM (series often up to 115 µM), actives largely listed as inhibitors; AID 720709; O95398; 0.14% of 360,000 active; EPAC1 GEF assay, Rap1b-BODIPY-GDP exchange fluorescence; note: nearly all actives have a fitted effect of over 50% in size
# BRCA1 expr up: activators of BRCA1 expression. MCF7-BRCA1-FFLuc reporter, luminescence, 48 h; response scale: scaled: vehicle 0%, 10 µM genistein 100%. Potency, µM (series often up to 46.1 µM), hits mostly activators. 1.1% of 380,000 active. AID 624202; note: nearly all actives have a fitted effect of over 80% in size
#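 MCF7 cells carrying a BRCA1-firefly luciferase reporter (2000 cells/well, phenol-red free MEM) were attached for 2 h at 37 °C, then given compounds for 48 h. Luminescence was read 15 min after luciferase reagent; activity normalized to genistein (10 microM) and DMSO.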
# EPAC2 ag: EPAC2 (human) agonism | EPAC2 activation, biochemical qHTS; response scale: 100% = 6.5 mM cAMP response | Potency, µM (series often up to 154 µM), hits mostly activators | 0.079% of 360,000 active; note: nearly all actives have a fitted effect of over 50% in size
#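 Setup: EPAC2 100 nM, labeled Rap1B complex 250 nM, free GDP 50 uM. Compound titrations pinned in, brief spin, 5 min room temperature incubation. Kinetic fluorescence read over 30 min, normalized to 6.5 mM cAMP.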
# EPAC2 antagonist: antagonists of human EPAC2; Q8WZA2; EPAC2 GEF exchange of Rap1B-BODIPY-GDP, fluorescence; Potency, µM (series often up to 114 µM), hits mostly inhibitors; 0.18% of 360,000 active; note: nearly all actives have a fitted effect of over 45% in size
# Numbers stand for hits; i = inactive; ? = inconclusive; nt = no result shown. Most compounds without a hit are left out; they make up all but 1.4% or so of the library. Calls come from the whole dose curve; as a rule, active = well fitted curve in the direction sought with a large enough effect; inconclusive = small, poorly fitted or top-dose-only effect, or another doubt; inactive = no such curve, though single readings can be large; an effect the other way counts as inactive or inconclusive.
SMILES,USP1 inh,EPAC1 ag,EPAC1 antagonist,BRCA1 expr up,EPAC2 ag,EPAC2 antagonist
O=C(O)CCCN1C(=O)/C(=C/c2cn(-c3ccccc3)nc2-c2cccs2)SC1=S,?,56.2µM,i,i,?,i
CC(C)(C)NC(=O)N1CCN(c2nc3ccc(Cl)cc3s2)CC1,i,i,i,10µM,i,i
c1ccc2c(c1)Nc1cc3ccccc3cc1S2,i,i,i,7.08µM,i,i
O=C1S/C(=C\c2ccc(O)c([N+](=O)[O-])c2)C(=O)N1c1ccccc1Cl,i,i,56µM,i,i,?
CCOC(=O)c1ccc(NC(=O)Nc2cccc(C)n2)cc1,i,i,i,i,i,i
C(=N\Nc1nc2ccccc2[nH]1)/c1cccs1,i,i,i,10µM,i,i
O=C(Nc1nc(-c2ccc(-c3ccccc3)cc2)cs1)C1=COCCO1,i,i,i,i,i,i
CC(=O)N1CCN(C(=O)c2ccc(-c3ccccc3Cl)o2)CC1,i,i,i,11.2µM,i,i
CCN(CC)c1ccc2cc(C(=O)c3cccs3)c(=O)oc2c1,nt,56µM,i,i,79µM,i
Cc1ccc(OCC(=O)Nc2ccc(-c3nc4ccc(C)cc4o3)cc2)cc1,i,nt,nt,0.891µM,nt,nt
Cn1c(C(=O)NC2CCCCC2)cc2sccc21,i,i,i,5.6µM,i,i
O=C(/C=C/c1ccco1)Nc1nc(-c2ccccn2)cs1,i,i,?,i,i,i
CC1=Nc2ccccc2/C1=C\c1nc(-c2ccccc2)oc1O,?,i,i,i,?,i
CC1CCCCC1NC(=O)COC(=O)c1c2c(nc3ccccc13)/C(=C/c1ccco1)CC2 (stereo not given),i,i,45µM,i,i,i
C[C@H](CO)N1C[C@H](C)[C@@H](CN(C)C(=O)Nc2ccc(C(F)(F)F)cc2)Oc2ccc(NC(=O)Cn3cnnn3)cc2C1=O,i,i,i,i,i,i
CN1CCC(C)(C(=O)Nc2cccc3c2CCCC3)C1 (stereo not given),nt,i,i,i,i,i
COc1cccc(/C=N/Nc2nc3ccccc3[nH]2)c1O,i,i,i,i,i,i
CC1CCN(C(=O)COC(=O)c2c[nH]c3ccccc23)CC1,i,i,i,7.08µM,i,i
O=C(NCc1ccccc1)c1noc2c1CCCC2,i,i,i,i,i,i
Cc1ccc(S(=O)(=O)N2CCOCC2)cc1C(=O)Nc1ccccc1N1CCOCC1,i,i,i,i,i,i
S=C(Nc1ccc(Br)cc1)Nc1ccc2c(c1)OCCO2,i,i,i,11.2µM,i,i
Cc1cccc(C(=O)OCC(=O)N2CCCCCC2)c1C,?,i,i,5.62µM,i,i
Cc1c(CC(=O)NC(C)C)c(=O)oc2cc3c(cc12)CCC(C)(C)O3,i,i,i,11µM,i,i
CN(C)c1cccc(C(=O)Nc2cccc(S(=O)(=O)NC3=NCCC3)c2)c1,i,i,i,4µM,i,i
S=C(Nc1ccccn1)c1ccccn1,i,i,i,7.1µM,i,i
SMILES,USP1 inh,EPAC1 ag,EPAC1 antagonist,BRCA1 expr up,EPAC2 ag,EPAC2 antagonist
COc1cc(N(C(C)=O)c2ccc(O)c(C(=O)O)c2)c2ncccc2c1,32µM,i,i,i,i,i
O=C1CC(c2ccco2)CC2=C1C=Nc1ccccc1N2 (stereo not given),i,i,i,i,i,i
COc1ccc(C2OC(=O)CC2C(=O)NCc2ccc(Cl)cc2)cc1OC (stereo not given),i,i,i,8.91µM,i,i
CN1\C(=C/C=C/C=C/C=[N+](C)C)C(C)(C)c2ccccc21,25.1µM,56.2µM,i,i,i,i
Cc1ccc(-c2nc3sc(CCNS(=O)(=O)c4cc(F)ccc4F)c(C)n3n2)cc1,i,nt,nt,nt,nt,nt
Cc1ccc(/C=N/NC(=O)c2cc(C)oc2C)cc1,i,i,i,i,i,i
O=C(Cn1c(=O)c2cccn2c2ccc(F)cc21)NCc1cccc(Cl)c1,i,nt,nt,nt,nt,nt
O=C(NCCc1ccccc1)c1noc2c1CCCCC2,i,i,i,3.98µM,i,i
Oc1ccccc1/C=N/Nc1cc(N2CCCC2)nc(N2CCCC2)n1,25µM,i,i,i,i,i
COc1ccc(/C=C2/SC(=O)N(CCC(=O)Nc3ccc(S(=O)(=O)Nc4nccs4)cc3)C2=O)cc1,i,i,50µM,i,i,i
Cc1ccc(SCc2cn3cc(Cl)ccc3n2)cc1,i,i,i,10µM,i,i
CCN(CC)c1ccc2cc(-c3nc4ccccc4[nH]3)c(=O)oc2c1,i,?,i,i,i,i
CC1CCc2c(nc3sc4c(c3c2N)CCCC4)C1 (stereo not given),i,i,i,2.8µM,i,i
COc1ccc(/C=N/NC(=O)c2[nH]c3ccc(Br)cc3c2-c2ccccc2)c(C(=O)O)c1OC,i,i,79µM,i,i,i
Cc1cc(/C=C2/C(=O)NN(c3ccccc3)C2=O)c(C)n1-c1cccc(O)c1,i,i,?,i,i,i
COc1ccc2nc3ccccc3nc2c1NC(=O)c1ccc(Cl)cc1Cl,i,?,i,i,100µM,i
COC(=O)C[C@H]1C=C[C@H](NC(=O)c2cccc(F)c2)[C@@H](CO)O1,nt,i,i,nt,i,i
CC1(C)CC(=O)C=C(c2ccc(-c3ccccc3)cc2)C1=O,i,i,i,13µM,i,i
O=C(O)CCN1C(=O)/C(=C\c2cccc(OCC(=O)Nc3ccc(Cl)cc3)c2)SC1=S,i,?,?,i,i,i
O=c1c2ccccc2oc2cc(C#Cc3ccccn3)ccc12,i,i,i,?,i,i
Cc1nc(-c2ccc(C(=O)Nc3cccc(F)c3)cc2)cs1,i,i,i,?,i,i
O=C(N/N=C/c1ccccc1F)NC12CC3CC(CC(C3)C1)C2,i,i,i,5µM,i,i
CCOC(=O)CNC(=O)c1sc(NC(=O)c2cccc(F)c2)nc1C,i,i,i,8.9µM,i,i
C(=C\c1c[nH]c2ccccc12)/c1nccc2ccccc12,nt,nt,nt,i,nt,nt
CCC(=O)Nc1ccc(-c2csc(C)n2)cc1,i,i,i,?,i,i
CCOC(=O)c1c(-c2ccccc2)oc2ccc(OCC(O)CN(C)C)cc12 (stereo not given),i,i,i,i,i,i
O=c1[nH]c2c(s1)C=Nc1ccccc1N2,28µM,i,i,i,?,i
Cc1nc(CSc2ccc(Cl)cc2)cc(NCc2ccccc2)n1,i,i,i,?,i,i
C/C(=N\NC(=O)c1cccc(S(=O)(=O)N2CCOCC2)c1)c1ccc(C#N)cc1,i,i,i,i,i,i
CCCn1cnc2c(SCCc3ccccc3)nc(N)nc21,i,i,i,12.6µM,i,i
